From PubChem BioAssay AID2384 (Southern Research Specialized Biocontainment Screening …, 2010) come the findings set out here.

Screen size: about 2,300 compounds; about 1,100 (48%) were called active. The rule behind the calls is not given here. The set was probably picked from earlier hits. The list shows a part of the results. Results with a measured potency or affinity are listed apart.

This assay can be described thus: inhibitors in S. typhi counter-screen strain, dose response, counter-screen for PhoP regulon inhibitor project, fluorescence, 4 h (AID 2384). As to conditions: S. typhi GFP reporter counter-screen; series mostly up to 150 µM.
As for `Cc1ccc(/C=N/n2c(C)nc3ccccc3c2=O)s1`, the inhibition entry is “inactive”.

Consider `Cc1ccc(-c2[nH]ncc2/C=N/n2c(C)nc3ccccc3c2=O)cc1`, for which the inhibition result is “inactive”. Take `O=C(C[n+]1cc(-c2ccccc2)n2c1CCC2)c1cccs1`: the inhibition entry was “inactive”. As to `CCOC(=O)Cc1csc(NC(=O)c2ccc(S(=O)(=O)N3CCCC3)cc2)n1`, the inhibition entry was “inactive”. Next, `O=C(/C=C/c1ccc(O)cc1)c1ccccc1`: “inactive”. For `COc1cccc(C2=NO[C@@H]3C(=O)N(Cc4ccccc4)C(=O)[C@H]23)c1OC` the value was “inactive”. As to `CCc1nnc(NS(=O)(=O)c2ccc(NC(=S)NC(=O)/C=C/c3ccc([N+](=O)[O-])cc3)cc2)s1`, the inhibition result was “inactive”. As for `Cc1cc2ncn(/N=C/c3ccc([N+](=O)[O-])o3)c2cc1C`, the inhibition result was “inactive”.

Consider `Cc1ccc2[nH]c(C(=O)O)c(NC(=O)CN3CCN(c4cccc(C)c4C)CC3)c2c1`, for which the inhibition entry was “inactive”. For `Cc1ccc(C(C(=O)NCCc2ccccc2)N(C(=O)c2csnn2)C2CC2)o1` (stereo not given) the value was “inactive”.

`[O-][n+]1c2ccccc2cc2ccccc21`: the inhibition entry was “inactive”. Next, `Cc1ccc(S(=O)(=O)NCC(=O)OCN2C(=O)c3ccccc3C2=O)cc1`: “inactive”; `CCCOc1ccc(N2C(=O)C3C(C(C)C)NC4(C(=O)c5ccccc5C4=O)C3C2=O)cc1` (stereo not given): “inactive”. Turning to `COc1ccc(-c2csc(N)n2)cc1F`, the inhibition result is “inactive”.

In the case of `CNC(=O)Nc1cccc(C(F)(F)F)c1`, the inhibition entry was “inactive”. Next, `Cc1nc2ccc(NC(=O)c3cccc(C(F)(F)F)c3)cc2o1`: “inactive”; `O=C(CNC(=O)Cn1ccc2ccccc2c1=O)NCCCN1CCCCCC1`: “inactive”; `Cc1cc(C)cc(NC(=O)C(Sc2nnc(C)c(=O)[nH]2)c2ccccc2)c1` (stereo not given): “inactive”.

`CCCC1C(c2ccc(OC)cc2)C(C#N)(C#N)C2(C#N)CC1(N)NC2=O` (stereo not given): the inhibition result is “inactive”. For `CCNC(=S)N1CCN(CC)CC1` the value was “inactive”. For `O=C(Nc1ccc(Br)cc1)N1CCCCC1` the value was “inactive”. Turning to `Cc1cc(Cl)ccc1OCCCC(=O)N1CCCc2ccccc21`, the inhibition entry was “inactive”.

As to `Cn1c(=O)c(=O)n(C)c2cc(S(=O)(=O)N3CCc4ccccc43)ccc21`, the inhibition result is “inactive”.

Turning to `O=C1NC(=S)S/C1=C1\Sc2ccccc2N1CCCS(=O)(=O)O`, the inhibition entry is “inactive”.

For `CN1Cc2ccccc2N(CC(=O)NCc2ccccc2)C1=O`, the inhibition entry was “inactive”. Next, `Cc1cc(NC(=O)CSc2nnc(-c3cccnc3)n2N)no1`: “inactive”; `O=C1N/C(=C/c2ccc(N3CCOCC3)cc2)C(=O)N1Cc1ccc(F)cc1`: “inactive”; `O=C(OCc1nc2ccccc2s1)c1ccco1`: “inactive”. Next, `O=C(O)CC/C(=C\c1ccccc1[N+](=O)[O-])c1nc2ccccc2s1`: “inactive”; `C/C(=N\Nc1ccc(C)c(Cl)c1)c1cccnc1`: “inactive”; `CCOc1ccc(-c2nc(N)ncc2-c2ccccc2)c(O)c1`: “inactive”.

Turning to `CCOc1ccc(NC(N)=O)cc1`, the inhibition result is “inactive”. Next, `CCOC(=O)c1ccc(NC(=O)C2CCC(CNc3c(N4CCOCC4)c(=O)c3=O)CC2)cc1` (stereo not given): “inactive”; `Cc1nnc(SCC(=O)N(C(C)C)C(C)C)[nH]c1=O`: “inactive”.

As to `CCc1nc(SCC(=O)Nc2ccc(N(C)C)cc2)c2ccccc2n1`, the inhibition entry was “inactive”.

In the case of `C#CCOC(=O)c1ccccc1C(=O)OCC#C`, the inhibition entry was “inactive”. For `O=C(NCCCNc1ccnc2cc(Cl)ccc12)c1ccccc1F` the value was “inactive”.

On to `COc1ccc(NC(=O)Cn2cnc3c(cnn3C(C)(C)C)c2=O)cc1OC`, for which the inhibition entry was “inactive”. As to `Cc1nc2cc(C(=O)N3CCC4(CC3)OCCO4)ccc2n1-c1cccc(F)c1`, the inhibition entry is “inactive”. For `COC(=O)c1ccc(NC(=O)CO/N=C2\CCCc3nonc32)cc1` the value was “inactive”; for `CCOc1ccc(Cl)cc1/C=N/O`, “inactive”. For `COc1ccccc1/C=C/C(=O)Nc1cccc(C(C)=O)c1` the value was “inactive”; for `COc1ccc2c(c1)CC1(CN2C)C(=O)NC(=O)N(CCc2ccccc2)C1=O` (stereo not given), “inactive”.

As for `CCOC(=O)c1nc2cc3n(c(CC(C)C)c-2c1C)CC(C)=C3C`, the inhibition result is “inactive”. For `CCOc1ccc(N2CC(C(=O)OCC(=O)NCc3ccccc3)CC2=O)cc1` (stereo not given) the value was “inactive”; for `COc1ccc2nc(NC(=O)C3CC(=O)N(c4ccccc4)C3)sc2c1` (stereo not given), “inactive”. For `CCOC(=O)c1ccc(N2Cc3ccccc3C2=NC(=O)c2cccc([N+](=O)[O-])c2)cc1` the value was “inactive”; for `CC(C)Oc1ccc(N2CC(C(=O)Nc3ccccc3F)CC2=O)cc1` (stereo not given), “inactive”. For `COc1ccc(Nc2c3c(nc4ccc(C)cc24)CCC3)cc1`, the inhibition result is “inactive”.

With `COc1cccc(-c2ccc(SCc3ccccn3)nn2)c1`, the inhibition result is “inactive”. Next, `COc1ccccc1-c1nc(C(F)(F)F)c(OC)o1`: “inactive”; `Cc1cc(C)cc(NC(=O)CSc2nnc(CNC(=O)c3cccs3)o2)c1`: “inactive”. Next, `Cc1ccc(CSc2nc3c(c(=O)[nH]2)CCC3)cc1`: “inactive”; `Cc1ccc(C)c(OCC(=O)Nc2cccc(C(=O)O)c2)c1C`: “inactive”. `COc1cc(CNCCCN2CCOCC2)c(Br)cc1OCC(=O)Nc1ccccc1C`: the inhibition result is “inactive”.

Take `Fc1cccc(Cl)c1CSc1ccc(-c2ccco2)nn1`: the inhibition entry was “inactive”. For `Cc1cccc(CSCCNC(=O)COc2ccc(Cl)cc2)c1` the value was “inactive”. For `CCC(Oc1ccccc1)C(=O)Nc1nnc(S(=O)(=O)N2CCCCC2)s1` (stereo not given) the value was “inactive”.

Turning to `ON=C1/C(=N\O)CC2(C/C1=N/O)OCCO2`, the inhibition entry is “inactive”. For `O=C(NCCOc1ccccc1)c1ncn[nH]1` the value was “inactive”; for `CC(C)(C)c1ccc(OCCNC(=S)Nc2ccccc2)cc1`, “inactive”; for `O=C(O)COc1ccccc1/C=N/NC(=O)c1cccc(S(=O)(=O)N2CCOCC2)c1`, “inactive”. Next, `O=C(N/N=C/c1cccnc1)c1ccc([N+](=O)[O-])cc1Cl`: “inactive”; `Cc1noc(C)c1S(=O)(=O)N1CCC(Cc2ccccc2)CC1`: “inactive”. Take `O=[N+]([O-])c1ccc2oc(C3CCCCC3)nc2c1`: the inhibition entry was “inactive”. Next, `O=C(N/N=C/c1ccco1)c1cccc(NC(=O)c2cccc(Cl)c2)c1`: “inactive”.

Take `Cc1cccc(C(=O)NCCC(=O)Nc2ccc(F)c([N+](=O)[O-])c2)c1`: the inhibition result is “inactive”. Next, `CC(C)=CCN1CCN(Cc2nc(-c3ccccc3)cs2)CC1CCO` (stereo not given): “inactive”. For `CCO[C@H]1OC(C(=O)O)=C[C@@H](c2ccccc2)[C@@H]1CCCO` the value was “inactive”. Take `Cc1cccc2cc(C(c3nnnn3Cc3ccccc3)N3CCN(C)CC3)c(=O)[nH]c12` (stereo not given): the inhibition result was “inactive”. Next, `O=C(NC1=NCCS1)c1cccc2ccccc12`: “inactive”; `O=C1CCCC2=C1C(c1ccncc1)Nc1ccccc1N2` (stereo not given): “inactive”; `CCn1nnnc1NCc1cccc(Cl)c1`: “inactive”. For `Clc1ccc(Nc2nc(C3CC3)cs2)cc1` the value was “inactive”; for `CCN(CC(=O)Nc1ccc(C(=O)OC)cc1)C1CCCCC1`, “inactive”. For `CC(c1ccccc1)(c1ccccc1)c1ccncc1` the value was “inactive”; for `COc1ccc(C2C(C(=O)NCc3cccnc3)c3ccccc3C(=O)N2C)cc1OC` (stereo not given), “inactive”. As for `C1=Nc2ccccc2CN1c1ccccc1`, the inhibition result is “inactive”.

As for `CCC(Sc1nc2ccncc2[nH]1)C(=O)Nc1ccc(C)c(Cl)c1` (stereo not given), the inhibition entry is “inactive”. For `Cc1cc(C(=O)Nc2cccnc2)on1`, the inhibition entry was “inactive”.

Take `CCCCNC(=O)CCC(=O)Nc1ccc2nc(N3CCC(C)CC3)cc(C)c2c1`: the inhibition result was “inactive”. Next, `Cc1cc(N2CCN(C3CCCCC3)CC2)nc2cccc(O)c12`: “inactive”; `COc1cccc2[nH]c3c(N4CCN(Cc5ccc6c(c5)OCO6)CC4)ncnc3c12`: “inactive”; `CCn1c(O)c(N=NC(=O)CNC(=O)/C=C/c2ccco2)c2ccccc21`: “inactive”. For `COc1ccc2[nH]cc(C(=O)CCl)c2c1` the value was “inactive”; for `O=C(Cc1ccc(F)cc1)NC1CCCC1`, “inactive”. For `Cn1ncc(N=Cc2ccccc2O)c1C(=O)N1CCOCC1` the value was “inactive”; for `O=C(NC1CCCCC1)c1ccc(S(=O)(=O)NCc2cccnc2)cc1`, “inactive”. As to `Cc1ccc(C)c(OCc2ccc(C(=O)NN)o2)c1`, the inhibition result is “inactive”. With `Cc1nc(-c2ccc(C(=O)N3CCOCC3)cc2)cs1`, the inhibition result was “inactive”. For `CCOc1ccc(OCCSc2nc3ccccc3[nH]2)cc1` the value was “inactive”; for `CCOc1ccc(NC(=S)Nc2cc(C)[nH]n2)cc1`, “inactive”; for `Cc1cc(NS(=O)(=O)c2ccc(NC(=S)NC(=O)c3cccnc3)cc2)no1`, “inactive”.

On to `O=S(=O)(Nc1ncccn1)c1ccc(NC(=S)Nc2cccc(Cl)c2)cc1`, for which the inhibition entry is “inactive”. For `Cc1ccc(NC(=O)OCc2cccs2)cc1` the value was “inactive”.

On to `CC1CCCC(NC(=O)COC(=O)Cc2c[nH]c3ccccc23)C1C` (stereo not given), for which the inhibition entry was “inactive”. Next, `Cc1ccc(-c2c(C)n([O-])c3c([n+]2=O)CCCC3)o1`: “inactive”; `COc1ccccc1OCc1nnc(SCC(=O)NCc2ccco2)n1Cc1ccco1`: “inactive”. For `COC(=O)c1cc2sccc2n1Cc1nc(-c2ccc(OC)cc2)oc1C` the value was “inactive”; for `Nc1ncnc2nc(SCC(=O)Nc3cccc(C(F)(F)F)c3)[nH]c12`, “inactive”. For `O=C(CSc1nc2ncc(Cl)cc2[nH]1)NCC(=O)Nc1ccc(F)c(F)c1F` the value was “inactive”; for `c1cncc(CSc2ccc(-c3cccs3)nn2)c1`, “inactive”. For the compound `CCN(CC)S(=O)(=O)c1ccc(/C(O)=C(\C#N)c2nc3ccccc3n2C)cc1`, the inhibition result was “inactive”. Next, `COc1ccc(CNc2nc3ccccc3n2C)c(O)c1`: “inactive”. Next, `Cn1c(-c2ccc(CN3CCCCC3)o2)nc2ccccc21`: “inactive”; `CC1=C(c2ccccc2)SC2=NCCN21`: “inactive”.

On to `COCc1[nH]nc2c1C(c1c(F)cccc1Cl)C(C#N)=C(N)O2` (stereo not given), for which the inhibition result is “inactive”. For `CC1(C)CC(N2CCN(c3ccccc3)CC2)=CC(=[N+]2CCCC2)C1` the value was “inactive”. For `CC1CCC[C@H](O)CCCCCc2cc(O)cc(O)c2C(=O)O1` (stereo not given in full) the value was “inactive”; for `CC1=C(C#N)CCC(=O)N1Cc1c(C)cc(C)cc1C`, “inactive”. For `O=[N+]([O-])c1ccc(/C=N/NC(=S)Nc2ccc(Cl)cc2Cl)s1` the value was “inactive”. Consider `Nn1cnnc1N/N=C\c1ccc(-c2ccccc2[N+](=O)[O-])o1`, for which the inhibition result was “inactive”. For `COc1ccc(CNC(=O)CCC(=O)N2C[C@H]3C[C@H](C2)c2cccc(=O)n2C3)cc1` the value was “inactive”; for `Cc1cc(NS(=O)(=O)c2ccc(NC(=O)C(C)Oc3ccc4c(C)cc(=O)oc4c3)cc2)no1` (stereo not given), “inactive”. With `COc1cc(OC)nc(NC(=O)C(C)C)n1`, the inhibition result is “inactive”.
